# From PubChem BioAssay
# Unmarked numbers belong to inactive results. For some of these results: Results with a measured potency or affinity are listed apart. Activity calls are given as the source filed them. Unless noted, the rule behind the calls is not given here.
# Legend:
# [1] = antimalarial activity against Dd2 strain (AID 2302;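 active = growth inhibition above 50% at the single 2 µM test dose, taken to imply half-maximal potency below 2 µM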;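 note: 0% = DMSO untreated growth and 100% = chloroquine plus artemisinin killed control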); settings: P. falciparum Dd2 in RBCs, LDH growth readout, 72 h; at 2 µM; stronger effect = higher value
# [2] = human hepatoma cell viability loss – ATP luminescence, cytotoxicity control for P. falciparum antimalarial project, primary screen (AID 2303;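 active = inhibition above 50%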;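 note: 0% = DMSO wells and 100% = digitonin-killed cells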); settings: HepG2 viability, 24-48 h, at 10 µM, stronger effect = higher value
# [3] = target: L-lactate dehydrogenase (Plasmodium falciparum (isolate CDC / Honduras)) (UniProt Q27743); assay: PfLDH activity inhibition – cell lysate, 3D7 strain, counter-screen for P. falciparum growth inhibition project (AID 2304);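 note: 0% = vehicle and 100% = reference inhibitor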; settings: P. falciparum 3D7 crude extract, LDH APAD/NBT absorbance; at 2 µM; stronger effect = higher value
# L-lactate dehydrogenase (Plasmodium falciparum (isolate CDC / Honduras)), sequence (Q27743 whole entry, looked up): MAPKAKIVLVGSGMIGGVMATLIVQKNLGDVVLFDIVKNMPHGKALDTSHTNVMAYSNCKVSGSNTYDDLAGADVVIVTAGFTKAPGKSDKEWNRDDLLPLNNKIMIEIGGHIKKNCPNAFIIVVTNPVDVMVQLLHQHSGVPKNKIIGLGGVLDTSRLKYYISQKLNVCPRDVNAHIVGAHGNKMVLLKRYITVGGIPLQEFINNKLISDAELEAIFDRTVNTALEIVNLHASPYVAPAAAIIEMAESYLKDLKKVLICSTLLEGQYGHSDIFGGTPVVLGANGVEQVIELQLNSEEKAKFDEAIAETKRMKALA
# [4] = inhibition of 3D7 malaria parasite growth – strain 3D7 (AID 2306);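 note: 0% = DMSO wells and 100% = chloroquine plus artemisinin control wells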; settings: P. falciparum 3D7 erythrocytic growth, LDH absorbance, 72 h; at 2 µM; stronger effect = higher value
# [5] = target: Calcium-dependent protein kinase 1 (Plasmodium falciparum (isolate 3D7)) (UniProt P62344); assay: PfCDPK1 kinase inhibitors, biochemical, TCAMS library (AID 1159585; cut-off not given, nearly all actives have IC50 up to about 0.98 µM;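 note: inhibitors leave more ATP so luminescence rises with inhibition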); settings: recombinant PfCDPK1, Kinase-Glo ATP depletion luminescence
# Calcium-dependent protein kinase 1 (Plasmodium falciparum (isolate 3D7)), sequence (P62344 whole entry, looked up): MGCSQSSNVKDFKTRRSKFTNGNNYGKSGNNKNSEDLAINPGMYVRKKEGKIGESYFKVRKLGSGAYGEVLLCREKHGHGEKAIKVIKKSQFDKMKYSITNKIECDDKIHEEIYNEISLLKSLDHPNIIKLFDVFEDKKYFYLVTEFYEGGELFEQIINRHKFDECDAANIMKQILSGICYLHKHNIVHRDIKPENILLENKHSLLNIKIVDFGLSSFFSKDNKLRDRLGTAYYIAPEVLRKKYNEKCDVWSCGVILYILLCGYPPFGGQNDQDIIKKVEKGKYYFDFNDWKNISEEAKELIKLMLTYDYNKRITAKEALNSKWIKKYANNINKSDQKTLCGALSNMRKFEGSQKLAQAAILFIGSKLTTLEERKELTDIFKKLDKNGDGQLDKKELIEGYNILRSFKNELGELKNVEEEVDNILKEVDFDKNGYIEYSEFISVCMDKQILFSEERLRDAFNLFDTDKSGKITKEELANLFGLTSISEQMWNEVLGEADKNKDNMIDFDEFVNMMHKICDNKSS
# [6] = target: Plasmodium falciparum protein kinase 6 (PK6, PF3D7_1337100) (UniProt Q8IDW1); assay: PfPK6 kinase inhibitors, biochemical, TCAMS library (AID 1159586); settings: recombinant PfPK6, Kinase-Glo ATP depletion luminescence
# Plasmodium falciparum protein kinase 6 (PK6, PF3D7_1337100), sequence (Q8IDW1 1-305): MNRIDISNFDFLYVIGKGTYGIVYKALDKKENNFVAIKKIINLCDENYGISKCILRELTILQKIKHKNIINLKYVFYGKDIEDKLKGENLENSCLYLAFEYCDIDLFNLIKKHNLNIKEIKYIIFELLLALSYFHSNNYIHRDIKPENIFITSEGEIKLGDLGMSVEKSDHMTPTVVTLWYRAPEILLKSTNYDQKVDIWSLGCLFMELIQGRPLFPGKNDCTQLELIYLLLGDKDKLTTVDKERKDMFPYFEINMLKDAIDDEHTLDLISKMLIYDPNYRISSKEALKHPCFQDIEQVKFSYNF
# [7] = target: Protein kinase 7 (PK7), Plasmodium falciparum 3D7 (PF3D7_0213400) (UniProt Q7YTF7); assay: inhibition of Plasmodium PK7 catalytic activity – biochemical, TCAMS antimalarial set, Kinase-Glo luminescence (AID 1159587); settings: recombinant PfPK7, Kinase-Glo ATP depletion luminescence
# Protein kinase 7 (PK7), Plasmodium falciparum 3D7 (PF3D7_0213400), sequence (Q7YTF7 1-343): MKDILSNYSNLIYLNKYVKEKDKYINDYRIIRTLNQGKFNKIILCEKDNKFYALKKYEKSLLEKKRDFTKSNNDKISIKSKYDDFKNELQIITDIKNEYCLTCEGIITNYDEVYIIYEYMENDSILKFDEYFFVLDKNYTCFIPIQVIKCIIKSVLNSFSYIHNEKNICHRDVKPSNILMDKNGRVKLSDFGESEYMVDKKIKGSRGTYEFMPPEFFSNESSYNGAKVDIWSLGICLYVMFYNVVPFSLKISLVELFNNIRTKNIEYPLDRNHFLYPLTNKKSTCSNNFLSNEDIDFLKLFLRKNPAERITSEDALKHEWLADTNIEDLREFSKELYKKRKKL
# [8] = target: Calcium-dependent protein kinase 4 (Plasmodium falciparum (isolate 3D7)) (UniProt Q8IBS5); assay: PfCDPK4 kinase inhibitors, biochemical, TCAMS library (AID 1159588; cut-off not given, nearly all actives have IC50 up to about 0.91 µM); settings: recombinant PfCDPK4, Kinase-Glo ATP depletion luminescence
# Calcium-dependent protein kinase 4 (Plasmodium falciparum (isolate 3D7)), sequence (Q8IBS5 whole entry, looked up): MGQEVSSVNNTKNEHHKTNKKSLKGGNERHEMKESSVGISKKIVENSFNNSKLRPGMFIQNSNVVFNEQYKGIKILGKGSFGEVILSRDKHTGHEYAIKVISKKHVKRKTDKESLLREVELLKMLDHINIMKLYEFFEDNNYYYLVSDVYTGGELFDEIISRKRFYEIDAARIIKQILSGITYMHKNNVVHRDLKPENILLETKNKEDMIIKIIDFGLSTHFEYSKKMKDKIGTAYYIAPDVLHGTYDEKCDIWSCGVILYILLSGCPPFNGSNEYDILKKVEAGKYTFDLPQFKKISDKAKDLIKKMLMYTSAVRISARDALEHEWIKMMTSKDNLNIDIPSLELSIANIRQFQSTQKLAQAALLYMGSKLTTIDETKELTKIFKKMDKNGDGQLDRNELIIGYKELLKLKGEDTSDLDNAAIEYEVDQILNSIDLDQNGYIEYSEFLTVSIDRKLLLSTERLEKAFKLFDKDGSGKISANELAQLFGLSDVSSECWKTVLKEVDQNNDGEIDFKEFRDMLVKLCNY
Structure (SMILES),growth inhibition [1],inhibition [2],inhibition [3],growth inhibition [4],outcome [5],outcome [6],outcome [7],outcome [8]
O=C1CCCN1CCCNCc1ccc(-c2ccc(-c3nc4ccc(C(F)(F)F)cc4[nH]3)cc2)cc1,98% (active),10%,-5%,101% (active),inactive,inactive,inactive,inactive
CCC(C)NS(=O)(=O)c1ccc2nc(Nc3ccc(C)cc3)n([C@H](C)C(C)(C)C)c2c1 (stereo partly drawn),98% (active),2%,0%,98% (active),inactive,inactive,inactive,inactive
COc1ccc(CN2CCC(NCc3cccc(C(F)(F)F)c3)CC2)cc1,8%,6%,0%,99% (active),inactive,inactive,inactive,inactive
Cc1cc(NCCc2ccccc2)nc(/N=C(\N)Nc2cccc(F)c2)n1,-1%,-6%,-2%,91% (active),inactive,inactive,inactive,inactive
COc1ccc2c(=O)ccn(CCN3CCC(NCc4ccc5c(n4)NC(=O)CS5)CC3)c2c1,99% (active),7%,1%,98% (active),inactive,inactive,inactive,inactive
CC(Cc1ccc(NC(=O)COc2ccc(CC(C)NCCc3cccc(Cl)c3)cc2)cc1)NCCc1cccc(Cl)c1 (stereo not drawn),98% (active),100% (active),4%,105% (active),inactive,inactive,inactive,inactive
CC(C)Cc1nc(N)nc(N)c1-c1ccc(Cl)cc1,3%,5%,6%,96% (active),inactive,inactive,inactive,inactive
NC(N)=NN=Cc1c2ccc(Cl)cc2c(Cl)c2ccc(Cl)cc12,90% (active),28%,0%,100% (active),inactive,inactive,inactive,inactive
CC(C)N(CC(=O)c1ccc(O)c(C(=O)O)c1)Cc1ccccc1,26%,-7%,-7%,97% (active),inactive,inactive,inactive,inactive
Cc1[nH]c(C)c(-c2ccc(-c3ccc(Cl)cc3)cc2)c(=O)c1Cl,96% (active),-9%,-6%,96% (active),inactive,inactive,inactive,inactive
O=[N+]([O-])c1ccc2c(-c3ccccc3)c(-c3ccccc3)n(O)c2c1,11%,8%,-3%,97% (active),inactive,inactive,inactive,inactive
O=C(NCCCCCN1CCCN(C(=O)Nc2ccc(Cl)c(C(F)(F)F)c2)CC1)[C@@H]1C[C@H]1c1ccc(Cl)c(Cl)c1,1%,41%,3%,100% (active),inactive,inactive,inactive,inactive
Cc1cc(NN=Cc2cccc(F)c2)c2cccc(C)c2n1,53% (active),14%,5%,100% (active),inactive,inactive,inactive,inactive
CN=C(NC)c1cccc(NC(=O)C=Cc2ccc(C=CC(=O)Nc3cccc(C(=NC)NC)c3)cc2)c1,99% (active),21%,2%,98% (active),inactive,inactive,inactive,inactive
CN(C)C(CNC(=O)c1cc(-c2ccncc2)c(-c2cc3ccccc3[nH]2)o1)c1ccccc1 (stereo not drawn),62% (active),3%,-2%,96% (active),inactive,inactive,inactive,inactive
CCOc1ccccc1NC(=O)Nc1ccc2c(c1)CCN(C1CCC1)CC2,2%,15%,-3%,88% (active),inactive,inactive,inactive,inactive
CCC[C@@H]([C@@H](CC(C)C)C(=O)N[C@@H](CCCCNC(=O)c1ccccn1)C(=O)Nc1nccs1)N(O)C=O,100% (active),-23%,-3%,101% (active),inactive,inactive,inactive,inactive
Cn1c(=N)cc(-c2ccc(Br)cc2)c2c(=O)[nH]c(N)nc21,57% (active),5%,1%,80% (active),inactive,inactive,inactive,inactive
CCCOc1ccc(-c2nonc2NC(=O)c2cccc(OC)c2)cc1OCCC,100% (active),18%,0%,94% (active),inactive,inactive,inactive,inactive
CN1CCCN(Cc2ccc(-c3ccc(NC(=O)c4cccc(Cl)c4)cc3)cc2)CC1,64% (active),55% (active),2%,95% (active),inactive,inactive,inactive,inactive
CCn1c(-c2ccccc2)cc2nnc3ccccc3c21,87% (active),34%,5%,92% (active),inactive,inactive,inactive,inactive

Structure (SMILES),growth inhibition [1],inhibition [2],inhibition [3],growth inhibition [4],outcome [5],outcome [6],outcome [7],outcome [8]
COc1cc(C(=O)NCc2nn(CCN3CCC(N4CCCC4)CC3)cc2-c2ccc(Cl)c(Cl)c2)cc(OC)c1OC,-8%,16%,-1%,97% (active),inactive,inactive,inactive,inactive
CN1CCN(c2cc(NC(=O)c3ccc(-c4ccc(Cl)cc4)cc3)ccc2Cl)CC1,33%,30%,-2%,99% (active),inactive,inactive,inactive,inactive
CC(C)CCCC(C)(C)NC[C@@H](O)[C@H](Cc1ccccc1)NC(=O)c1cc(NC(C)C)cc(N2CCCCS2(=O)=O)c1,98% (active),2%,-1%,98% (active),inactive,inactive,inactive,inactive
Cc1sc2nc(CSc3ccccc3)nc(N3CCN(CC(=O)NC4CC4)CC3)c2c1C,95% (active),2%,1%,96% (active),inactive,inactive,inactive,inactive
COc1cccc(OC)c1C(=O)N1CCC2(CC1)C(=O)N(CC(=O)NC1CCCCC1)CN2c1ccccc1,91% (active),16%,5%,92% (active),inactive,inactive,inactive,inactive
FC(F)(F)c1ccc2c(NCCNc3ccnc4cc(C(F)(F)F)ccc34)ccnc2c1,100% (active),21%,1%,101% (active),inactive,inactive,inactive,inactive
Cc1cc(NCCC(=O)NCCOc2ccccc2)nc(Nc2ccccc2)n1,55% (active),26%,-1%,94% (active),inactive,inactive,inactive,inactive
OC(Cn1ccnc1)(c1ccc(Cl)cc1Cl)C1CCCCC1 (stereo not drawn),58% (active),7%,7%,98% (active),inactive,inactive,inactive,inactive
COc1ccc2nccc([C@@H](O)CN3CCC(NCc4cc5cccnc5[nH]4)CC3)c2n1,0%,7%,-2%,90% (active),inactive,inactive,inactive,inactive
NC(N)=Nc1nc(-c2cc(NC(=O)C(F)(F)F)cc([N+](=O)[O-])c2)cs1,51% (active),7%,5%,98% (active),inactive,inactive,inactive,inactive
COc1c(C2CCN(CCCCNC(=O)c3ccc(-c4ccc(C#N)cc4)cc3)CC2)ccc2c1C(C)(C)CCC2(C)C,86% (active),98% (active),-1%,102% (active),inactive,inactive,inactive,inactive
COC(=O)c1cccc(CNCc2ccc(-c3ccc(-c4nc5ccc(C(F)(F)F)cc5[nH]4)s3)cc2)c1,96% (active),34%,-2%,101% (active),inactive,inactive,inactive,inactive
c1ccc(CNc2nc(NCCN3CCCCC3)nc3ccccc23)cc1,8%,19%,-11%,87% (active),inactive,inactive,inactive,inactive
O=C(C1CC1)N1c2ccccc2CCc2ccccc21,57% (active),40%,1%,98% (active),inactive,inactive,inactive,inactive
CN(C)Cc1cccc(-c2ccc(NC(=O)c3ccc4c(=O)n(Cc5ccoc5)cnc4c3)cc2)c1,9%,54% (active),3%,98% (active),inactive,inactive,inactive,inactive
CCCc1cc(C(=O)N[C@@H](Cc2ccccc2)[C@H](O)CNC(C)C)c(F)c(N2CCCC2=O)c1,22%,-2%,0%,90% (active),inactive,inactive,inactive,inactive
CC(=O)c1ccc(N2CCN(CCC3(c4ccc(Cl)c(Cl)c4)COCN(C(=O)c4ccccc4)C3)CC2)cc1 (stereo not drawn),95% (active),12%,5%,88% (active),inactive,inactive,inactive,inactive
CN1CCN(CCCN(Cc2csc(-c3ccc(CNCc4ccccc4)cc3)n2)C(=O)c2cc(F)cc(F)c2)CC1,53% (active),60% (active),-2%,97% (active),inactive,inactive,inactive,inactive
Fc1ccc(C=NNc2nc3ccccc3[nH]2)cc1,58% (active),-7%,-2%,98% (active),inactive,inactive,inactive,inactive
C/C=C/COc1ccc2ccccc2c1CNCCCCCCCCNCc1c(OC/C=C/C)ccc2ccccc12,86% (active),100% (active),3%,87% (active),inactive,inactive,inactive,inactive
